Records with an inconclusive call do not appear. Entries that show only a call come without a potency. Calls of active or inactive are those of the source. The call rests on the fitted dose curve; in most records, active means well fitted inhibition curve with a large enough effect in the repeat runs; inconclusive means weak or mixed curves; inactive means no such curve, though single readings can be large or run the other way.
The molecules below were run against Cytochrome P450 1A2 (Homo sapiens) (UniProt P05177) (assay: Cytochrome P450 Family 1 Subfamily A Member 2 (CYP1A2) small molecule antagonists: luciferase reporter qHTS assay (AID 1671199; further: nearly all actives have a fitted effect of over 50% in size)). Conditions: P450-Glo CYP1A2 enzyme, luciferin luminescence, 1 h; series mostly up to 115 µM.
Cytochrome P450 1A2 (Homo sapiens), sequence (P05177 whole entry, looked up): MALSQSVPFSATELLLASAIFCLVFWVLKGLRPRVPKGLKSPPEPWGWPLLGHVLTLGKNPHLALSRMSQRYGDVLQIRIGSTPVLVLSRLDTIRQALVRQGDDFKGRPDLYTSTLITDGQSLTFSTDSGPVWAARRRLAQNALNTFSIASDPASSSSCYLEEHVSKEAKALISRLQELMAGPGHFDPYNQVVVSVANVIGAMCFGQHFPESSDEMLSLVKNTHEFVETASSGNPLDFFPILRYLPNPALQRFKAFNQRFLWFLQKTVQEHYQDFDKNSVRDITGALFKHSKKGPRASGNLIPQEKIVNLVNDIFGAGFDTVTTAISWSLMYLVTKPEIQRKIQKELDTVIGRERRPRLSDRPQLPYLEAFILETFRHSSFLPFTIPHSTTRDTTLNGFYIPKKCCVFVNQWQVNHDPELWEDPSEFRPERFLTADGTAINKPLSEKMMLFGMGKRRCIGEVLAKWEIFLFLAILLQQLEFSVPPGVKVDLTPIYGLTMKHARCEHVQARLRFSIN
Source text: National Center for Advancing Translational Sciences [NCATS]
U.S. Environmental Protection Agency [EPA]
National Institutes of Environmental Health Sciences [NIEHS]
National Toxicology Program [NTP]
U.S. Food and Drug Administration [FDA]
Cytochrome P450 (CYP) enzymes are membrane-bound hemeproteins that play a key role in metabolism of drugs and xenobiotics. Evaluation of the effect of chemicals on CYP isozymes is useful to minimize the adverse drug reactions and toxicities in drug development process. Tox21 chemicals were tested for their effect on CYP enzyme activities by using P450-Glo (TM) screening systems (Promega Corporation, Madison, WI). These systems provide a luminescent method containing proluciferin substrates and are converted to luciferin products by CYP isozymes. The luciferin products formed are detected with a luciferin detection reagent, and the amount of light produced is proportional to CYP activity. P450-Glo (TM) CYP1A2 screening system (Catalog. No. V9770) was used to detect the compounds that interfere in CYP1A2 activity. The positive control compound used for CYP1A2 assay is furafylline (Sigma-Aldrich, St. Louis, MO).
Tox21 Assay Protocol Summary:
Two ul of enzyme-substrate mix was dispensed into medium binding white/solid 1536-well plates (Greiner Bio-One North America Inc., Monroe, NC) using a BioRaptr Flying Reagent Dispenser (FRD, Beckman Coulter, Brea, CA). Compounds dissolved in DMSO and positive control (furafyllline) were transferred to the assay plates at 23 nl using a Pintool station (Wako, San Diego, CA). The assay plates were incubated at room temperature for 10 min. Then 2 ul of NADPH regeneration solution was added to each well of the assay plates using an FRD and incubated at room temperature for 1 h. The reaction was stopped by adding 4 ul of detection reagent using an FRD and after 20 min incubation at room temperature the luminescence signal was measured using a ViewLux plate reader (Perkin Elmer, Shelton, CT). Data were expressed as relative luminescence units.
In the case of `CCCc1nc2c(C)cc(-c3nc4ccccc4n3C)cc2n1Cc1ccc(-c2ccccc2C(=O)O)cc1`, the Potency is reported as “inactive”.
In the case of `COC(=O)c1sccc1S(N)(=O)=O`, the Potency is reported as “inactive”.
With `COc1ccc(-c2cc(C(F)F)nn2-c2ccc(S(N)(=O)=O)cc2)cc1F` the Potency was “inactive”.
With `FC(F)(F)C(F)(F)C(F)(F)C(F)(F)CCI` the Potency was “inactive”.
For `CCN(CC)CC(=O)Nc1c(C)cccc1C(=O)OC`, the Potency was “inactive”.
In the case of `Cc1c[nH]c2ccccc12`, the Potency is reported as 14.4 µM (active).
For `C=C(C)C(=O)OCCC(F)(F)C(F)(F)C(F)(F)C(F)(F)C(F)(F)C(F)(F)F`, the Potency was “inactive”.
`CC(C)COC(=O)COc1cc(Cl)c(Cl)cc1Cl` was tested, and the Potency was 31.6 µM (active).
In the case of `O=c1[nH][nH]c(=O)c2cc([N+](=O)[O-])ccc12`, the Potency is reported as “inactive”.
With `CC(C)(C)CCCCCCOC(=O)c1ccccc1C(=O)OCCCCCCC(C)(C)C` the Potency was “inactive”.
With `CCOC(=O)Oc1ccc(CCNC(=O)[C@H](CCSC)NC(C)=O)cc1OC(=O)OCC` the Potency was “inactive”.
`O=C(O)c1ccc(O)cc1O` was tested, and the Potency was “inactive”.
`CCCCC[C@H](O)/C=C/[C@H]1[C@H](O)CC(=O)[C@@H]1C/C=C\CCCC(=O)O` was tested, and the Potency was “inactive”.
For `CC1CCC(C(C)CS)CC1S` (stereo not given), the Potency was “inactive”.
In the case of `CC(=O)OCC(=O)[C@@]1(OC(C)=O)[C@@H](C)C[C@H]2[C@@H]3C[C@H](F)C4=CC(=O)C=C[C@]4(C)[C@@]3(F)[C@@H](O)C[C@@]21C`, the Potency is reported as “inactive”.
In the case of `Oc1ccc2c(c1)Cc1ccccc1-2`, the Potency is reported as 3.56 µM (active).
`N[C@@H](Cc1cc(I)c(O)c(I)c1)C(=O)O` was tested, and the Potency was “inactive”.
For `ClC1=C(Cl)C1(Cl)Cl`, the Potency was “inactive”.
For `O=C1OC[C@H](Cc2cccc(O)c2)[C@H]1Cc1cccc(O)c1`, the Potency was 10.7 µM (active).
In the case of `CN=C(N)NC(=O)Nc1c(C)cccc1C`, the Potency is reported as “inactive”.
In the case of `CC(C)c1ccc(C#N)cc1`, the Potency is reported as “inactive”.
In the case of `O=C(O)c1cccc(C[C@@H]2COc3ccc(OCc4nc5cc(F)ccc5s4)cc3[C@@H]2O)c1`, the Potency is reported as 31.8 µM (active).
`CC[C@H]1OC(=O)[C@H](C)[C@@H](O[C@H]2C[C@@](C)(OC)[C@@H](O)[C@H](C)O2)[C@H](C)[C@@H](O[C@@H]2O[C@H](C)C[C@H](N(C)C)[C@H]2O)[C@](C)(O)C[C@@H](C)/C(=N\OCOCCOC)[C@H](C)[C@@H](O)[C@]1(C)O` was tested, and the Potency was “inactive”.
In the case of `COc1ccc(/C=C/C(=O)c2ccc(OC)cc2OC)cc1`, the Potency is reported as 4.56 µM (active).
`O=S(=O)(Cl)c1c(Cl)cccc1Cl` was tested, and the Potency was “inactive”.
`CSSc1ccoc1C` was tested, and the Potency was “inactive”.
For `O=CNNC=O`, the Potency was “inactive”.
In the case of `CCC(=O)OCc1ccc(OC)cc1`, the Potency is reported as 57.8 µM (active).
With `COc1ccc(C2C(=O)c3ccccc3C2=O)cc1` the Potency was “inactive”.
For `O=C(C(=O)c1ccco1)c1ccco1`, the Potency was 35.9 µM (active).
For `CCCCCCCC(=O)Oc1c(Br)cc(C#N)cc1Br`, the Potency was 12.6 µM (active).
`O=C(c1ccccc1)c1ccc(O)cc1` was tested, and the Potency was 32.1 µM (active).
With `Cc1cccc(C)c1NC(=O)c1cc(S(N)(=O)=O)c(Cl)cc1O` the Potency was “inactive”.
In the case of `CCCCCCCCCCCCCCCC(=O)OCC`, the Potency is reported as “inactive”.
In the case of `CC(=O)NCCO`, the Potency is reported as “inactive”.
With `CO[C@@H]1[C@@H](OC)[C@H](C)[C@@](O)(CC(=O)O)O[C@H]1[C@H](C)[C@H]1O[C@@]2(CC[C@@](C)([C@H]3CC[C@@](C)([C@@H]4O[C@@H]([C@H]5O[C@](C)(O)[C@H](C)C[C@@H]5C)C[C@@H]4OC4C[C@H](OC)[C@@H](OC)[C@H](C)O4)O3)O2)C[C@H](O)[C@H]1C` (stereo not given in full) the Potency was “inactive”.
In the case of `COC(=O)Nc1nc2ccc(C(=O)C3CC3)cc2[nH]1`, the Potency is reported as 10.2 µM (active).
In the case of `CCCCCCC(O)CCCCCCCCCCC(=O)OC` (stereo not given), the Potency is reported as “inactive”.
In the case of `Nc1ccc(S(=O)(=O)NCc2ccccc2)cc1`, the Potency is reported as “inactive”.
With `Cc1ccc(Cl)cc1N` the Potency was 10.2 µM (active).
Potency means the concentration at half of the fitted maximal effect.
